Test results published in PubChem BioAssay (Tox21).
Results filed as inconclusive are left out. Calls of active or inactive are those of the source. Unless noted, the call rests on the fitted dose curve.

What was measured:
[1] = qHTS assay to identify small molecule agonists of the sonic hedgehog signaling (Shh) pathway (AID 1259368);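 further: NIH/3T3-derived 3T3Gli1-Luc cells carrying a stable Gli1-driven firefly luciferase reporter; series mostly up to about 92 µM; nearly all actives have a fitted effect of over 15% in size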
Method in brief: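 Read-out: firefly luciferase luminescence from a Gli1 response element reporter stably integrated in NIH/3T3-derived 3T3Gli1-Luc cells, measured 30 min at room temperature after reagent addition. Compound exposure lasted 24 hr at 37 C, 5% CO2.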

[2] = qHTS assay to identify small molecule antagonists of the sonic hedgehog signaling (Shh) pathway (AID 1259369); further: nearly all actives have a fitted effect of over 45% in size; further: potency means the concentration at half of the fitted maximal effect
Method in brief: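 Luminescence readout: firefly Luc under Gli1 response element in 3T3Gli1-Luc cells (NIH/3T3 clone). Antagonist mode, stimulation by conditioned medium; compound exposure 24hr at 37 C, 5% CO2.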

[3] = biological target: Estrogen receptor beta (Homo sapiens) (UniProt Q92731); assay: qHTS assay to identify small molecule agonists of the estrogen receptor beta (ER-beta) signaling pathway (AID 1259377; active means well fitted activation curve with a large enough effect in the signal ratio in the repeat runs, not every such curve was filed as active; the % refers to the signal ratio)
Method in brief: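 Read-out: beta-lactamase FRET fluorescence. Cell line: ER-beta-UAS-bla HEK293T in 2% charcoal-stripped FBS. Exposure: 16 hr at 37C. Substrate step: 2 h at room temperature.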

[4] = biological target: Estrogen receptor beta (Homo sapiens) (UniProt Q92731); assay: qHTS assay to identify small molecule antagonists of the estrogen receptor beta (ER-beta) signaling pathway (AID 1259378; active means well fitted inhibition curve with a large enough effect in the signal ratio in the repeat runs, not every such curve was filed as active; the % refers to the signal ratio)
Method in brief: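 ER-beta-UAS-bla HEK293T cells in 2% charcoal-stripped FBS medium treated with compound plus 1nM final 17-beta-estradiol for 16 hr at 37C. Beta-lactamase reporter read by FRET substrate fluorescence after 2 hours at room temperature.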

[5] = qHTS assay to identify small molecule agonists of the androgen receptor (AR) signaling pathway in the presence of an antagonist - cell viability counter screen (AID 1259379; active means well fitted curve in the direction sought with a large enough effect in the repeat runs; an effect the other way counts as inactive or inconclusive;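 further: MDA-kb2 human breast cancer cells carrying an MMTV luciferase reporter; series mostly up to about 92 µM; nearly all actives have a fitted effect of over 25% in size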)
Method in brief: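 Viability counter screen: CellTiter-Fluor fluorescence, measured in the same wells as the luciferase read-out. MDA-kb2 cells, 3,000/well, with nilutamide at 3.0uM final and compounds at 15 concentrations, 16 hr at 37C, 0% CO2.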

[6] = qHTS assay to identify small molecule antagonists of the estrogen receptor beta (ER-beta) signaling pathway - cell viability counter screen (AID 1259382; active means well fitted curve in the direction sought with a large enough effect in the repeat runs; an effect the other way counts as inactive or inconclusive; further: series mostly up to about 92 µM; nearly all actives have a fitted effect of over 55% in size)
Method in brief: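 Luminescent ATP read-out (CellTiter-Glo, 30 min, RT) taken in the same wells as the bla reporter assay. HEK293T ER-beta-UAS-bla cells in 2% charcoal-stripped FBS were exposed to compounds with 1nM E2 for 16 hr at 37C.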

[7] = biological target: Estrogen receptor (Homo sapiens) (UniProt P03372); assay: qHTS assay to identify small molecule agonists of the estrogen receptor alpha (ER-alpha) signaling pathway in the presence of an antagonist (AID 1259383); further: nearly all actives have a fitted effect of over 15% in size; further: potency means the concentration at half of the fitted maximal effect; on activation: top concentration of the series differs between compounds
Method in brief: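 Luciferase luminescence (ONE-Glo, 30min at room temperature) measured in VM7Luc4E2 cells after 22hr compound exposure at 15 concentrations, with 10.0nM ICI-182,780 final present; cells express endogenous ER-alpha and carry four EREs upstream of luciferase.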

[8] = qHTS assay to identify small molecule agonists or antagonists of the thyroid stimulating hormone receptor (TSHR) signaling pathway - wild type cell line counter screen (AID 1259384)
Method in brief: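 Wild-type Hek293 cells, 800/well, 18 h at 37C, then compound with Ro20-1724 for 30 min RT. cAMP by HTRF (cAMP-d2/anti-cAMP cryptate), 1 h RT, fluorescence read. 15 concentrations, triplicates.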

[9] = biological target: Thyrotropin receptor (Homo sapiens) (UniProt P16473); assay: qHTS assay to identify small molecule antagonists of the thyroid stimulating hormone receptor (TSHR) signaling pathway (AID 1259385); further: nearly all actives have a fitted effect of over 20% in size
Method in brief: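 TSHR-HEK293 cells (800/well) plated 18 h, then compounds with Ro20-1724 and TSH at 1.5 ng/mL final, 30 min at room temperature. cAMP quantified by HTRF (cAMP-d2/anti-cAMP-cryptate, 1 h); 15 concentrations in triplicate.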

[10] = qHTS assay to identify small molecule agonists of the estrogen receptor alpha (ER-alpha) signaling pathway in the presence of an antagonist - cell viability counter screen (AID 1259386; active means well fitted curve in the direction sought with a large enough effect in the repeat runs; an effect the other way counts as inactive or inconclusive;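 further: series mostly up to about 92 µM; cells exposed to compounds for 22 h at 37 °C before the viability read; nearly all actives have a fitted effect of over 30% in size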)
Method in brief: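 Read-out: CellTiter-Fluor fluorescence after 1hr reagent incubation, measured in the same wells as the luciferase readout. VM7Luc4E2 cells were exposed to 15 compound concentrations with 10.0nM ICI-182,780 for 22hr at 37C.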

[11] = qHTS assay to identify small molecule antagonists of the progesterone receptor (PR) signaling pathway - cell viability counter screen (AID 1346798; active means well fitted curve in the direction sought with a large enough effect in the repeat runs; an effect the other way counts as inactive or inconclusive; further: nearly all actives have a fitted effect of over 50% in size; further: potency means the concentration at half of the fitted maximal effect; on activity change, negative = cytotoxicity: series mostly up to about 92 µM)
Method in brief: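 Following a 4 hr attachment, PR-UAS-bla HEK293T cells in charcoal-stripped FBS medium were exposed to compounds with R5020 for 16 hr; CellTiter-Glo was added and luminescence read after 30 min at room temperature.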

[12] = qHTS assay to identify small molecule agonists of the progesterone receptor (PR) signaling pathway - cell viability counter screen (AID 1346799); further: nearly all actives have a fitted effect of over 45% in size; further: potency means the concentration at half of the fitted maximal effect
Method in brief: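 Here, 3,000 PR-UAS-bla HEK293T cells per well were treated with compounds for 16 hr after a 6 hr preincubation at 37C and 5% CO2; cell viability is the CellTiter-Glo luminescence signal.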

[13] = biological target: Progesterone receptor (Homo sapiens) (UniProt P06401); assay: qHTS assay to identify small molecule agonists of the progesterone receptor (PR) signaling pathway (AID 1346784); further: nearly all actives have a fitted effect of over 30% in size
Method in brief: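 Compounds were tested for PR agonism in HEK 293T cells bearing a beta-lactamase gene under UAS control. Treatment lasted 16 hr at 37C; signal came from fluorescence of a FRET substrate.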

[14] = biological target: Progesterone receptor (Homo sapiens) (UniProt P06401); assay: qHTS assay to identify small molecule antagonists of the progesterone receptor (PR) signaling pathway (AID 1346795; active means well fitted inhibition curve with a large enough effect in the signal ratio in the repeat runs, not every such curve was filed as active; the % refers to the signal ratio; further: potency means the concentration at half of the fitted maximal effect)
Method in brief: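 In HEK293T cells bearing the PR-UAS-bla reporter, compound effects on promegestone-driven (1 nM) beta-lactamase expression are assessed after 16 hr using a fluorescent FRET substrate incubated 2 hr at room temperature.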

[15] = qHTS assay to identify small molecule antagonists of the TGF-beta/Smad signaling pathway - cell viability counter screen (AID 1346824; active means well fitted curve in the direction sought with a large enough effect in the repeat runs; an effect the other way counts as inactive or inconclusive; further: nearly all actives have a fitted effect of over 50% in size)
Method in brief: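 SBE-bla HEK 293T cells, incubated overnight, then compound plus 0.25 ng/mL TGF-beta1 (stock added) for 5 hr at 37 C. Viability was read in the same wells by CellTiter-Glo luminescence after 30 min at room temperature.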

[16] = qHTS assay to identify small molecule agonists of the TGF-beta/Smad signaling pathway - cell viability counter screen (AID 1346829; active means well fitted curve in the direction sought with a large enough effect in the repeat runs; an effect the other way counts as inactive or inconclusive; further: top concentration of the series differs between compounds; nearly all actives have a fitted effect of over 45% in size)
Method in brief: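 Cytotoxicity counter screen: CellTiter-Glo luminescence (30 min, room temperature) measured in the SBE-bla HEK 293T reporter wells after 5 hr compound treatment at 37 C and the 2 hr substrate step.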

[17] = qHTS assay to identify small molecule agonists of the TGF-beta/Smad signaling pathway (AID 1346859; active means well fitted activation curve with a large enough effect in the signal ratio in the repeat runs, not every such curve was filed as active; the % refers to the signal ratio; further: series mostly up to about 77 µM)
Method in brief: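 Each well held 4,000 SBE-bla HEK 293T cells incubated overnight before compound addition; 5 hr later the cleavable FRET substrate went on for 2 hr at room temperature, and fluorescence was read at two emissions.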

[18] = qHTS assay to identify small molecule agonists of the estrogen receptor beta (ER-beta) signaling pathway - cell viability counter screen (AID 1259380; active means well fitted curve in the direction sought with a large enough effect in the repeat runs; an effect the other way counts as inactive or inconclusive; further: nearly all actives have a fitted effect of over 30% in size)
Method in brief: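 Luminescence read-out (CellTiter-Glo, 30 min, room temp) taken in the same wells as the beta-lactamase reporter assay; ER-beta-UAS-bla HEK293T cells exposed to DMSO-dissolved compounds for 16 hr at 37C in 2% charcoal-stripped FBS medium.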

[19] = biological target: Thyrotropin-releasing hormone receptor (Homo sapiens) (UniProt P34981); assay: qHTS assay to identify small molecule antagonists of the thyrotropin-releasing hormone receptor (TRHR) signaling pathway (AID 1346877; active means well fitted inhibition curve with a large enough effect in the repeat runs, not every such curve was filed as active; further: series mostly up to about 51 µM)
Method in brief: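 HEK293/TRHR cells, 18 h, 37 °C; Ca2+ dye 2 h; cpd 5 min RT; TRH 1 nM final; fluorescence read 3 min, 1 s intervals; 15 concs, triplicate.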

[20] = biological target: Androgen receptor (Homo sapiens) (UniProt P10275); assay: qHTS assay to identify small molecule agonists of the androgen receptor (AR) signaling pathway in the presence of an antagonist (AID 1259381); further: nearly all actives have a fitted effect of over 15% in size
Method in brief: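 Luciferase read-out (ONE-Glo, 30min room temperature) in MDA-kb2 MMTV-reporter cells; agonist mode run in presence of AR antagonist nilutamide, 3.0uM final. Compounds tested as 15-point series, 16hr exposure at 37C, 0% CO2.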
On the % scale 0 is the no-effect control and ±100 the full control effect.

Estrogen receptor (Homo sapiens), sequence (P03372 whole entry, looked up): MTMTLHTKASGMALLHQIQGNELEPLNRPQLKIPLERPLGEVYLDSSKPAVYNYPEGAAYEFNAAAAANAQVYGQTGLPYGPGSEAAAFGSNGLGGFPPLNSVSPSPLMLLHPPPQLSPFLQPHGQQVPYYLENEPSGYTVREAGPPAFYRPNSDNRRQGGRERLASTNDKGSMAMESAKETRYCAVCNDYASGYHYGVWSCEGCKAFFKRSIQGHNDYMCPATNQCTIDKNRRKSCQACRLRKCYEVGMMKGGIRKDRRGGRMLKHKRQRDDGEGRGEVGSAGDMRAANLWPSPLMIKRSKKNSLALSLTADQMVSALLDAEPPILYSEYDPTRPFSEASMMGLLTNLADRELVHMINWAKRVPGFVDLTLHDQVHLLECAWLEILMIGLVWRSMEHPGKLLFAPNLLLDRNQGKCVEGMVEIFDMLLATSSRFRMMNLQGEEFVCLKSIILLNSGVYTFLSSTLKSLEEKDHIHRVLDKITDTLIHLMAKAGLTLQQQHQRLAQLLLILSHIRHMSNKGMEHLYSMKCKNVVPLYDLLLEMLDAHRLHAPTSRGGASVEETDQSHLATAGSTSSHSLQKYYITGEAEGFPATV
Progesterone receptor (Homo sapiens), sequence (P06401 whole entry, looked up): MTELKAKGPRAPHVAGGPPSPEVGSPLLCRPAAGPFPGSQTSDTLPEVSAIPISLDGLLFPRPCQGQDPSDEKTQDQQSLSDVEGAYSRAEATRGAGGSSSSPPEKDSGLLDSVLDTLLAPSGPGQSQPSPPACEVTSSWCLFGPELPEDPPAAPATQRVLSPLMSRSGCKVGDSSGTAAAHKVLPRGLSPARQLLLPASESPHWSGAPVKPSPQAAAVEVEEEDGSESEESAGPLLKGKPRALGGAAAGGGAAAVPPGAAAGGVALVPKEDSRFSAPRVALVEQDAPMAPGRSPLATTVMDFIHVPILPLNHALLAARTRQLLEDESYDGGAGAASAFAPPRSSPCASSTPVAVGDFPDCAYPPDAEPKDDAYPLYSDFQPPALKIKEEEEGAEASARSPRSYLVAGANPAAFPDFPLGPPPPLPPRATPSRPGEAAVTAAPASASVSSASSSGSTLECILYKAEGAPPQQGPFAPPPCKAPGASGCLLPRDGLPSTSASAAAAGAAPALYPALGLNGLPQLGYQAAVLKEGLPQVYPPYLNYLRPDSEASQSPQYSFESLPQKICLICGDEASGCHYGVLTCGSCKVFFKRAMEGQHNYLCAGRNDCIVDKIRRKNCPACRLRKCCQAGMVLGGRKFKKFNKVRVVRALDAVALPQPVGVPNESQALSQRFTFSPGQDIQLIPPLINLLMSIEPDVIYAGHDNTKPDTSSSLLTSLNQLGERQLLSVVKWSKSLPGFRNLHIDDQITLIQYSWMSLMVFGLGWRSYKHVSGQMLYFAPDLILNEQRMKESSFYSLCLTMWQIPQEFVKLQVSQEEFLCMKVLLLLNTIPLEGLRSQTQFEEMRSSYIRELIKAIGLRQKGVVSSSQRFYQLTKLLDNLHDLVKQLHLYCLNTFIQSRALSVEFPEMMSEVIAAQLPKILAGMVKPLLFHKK
Thyrotropin-releasing hormone receptor (Homo sapiens), sequence (P34981 whole entry, looked up): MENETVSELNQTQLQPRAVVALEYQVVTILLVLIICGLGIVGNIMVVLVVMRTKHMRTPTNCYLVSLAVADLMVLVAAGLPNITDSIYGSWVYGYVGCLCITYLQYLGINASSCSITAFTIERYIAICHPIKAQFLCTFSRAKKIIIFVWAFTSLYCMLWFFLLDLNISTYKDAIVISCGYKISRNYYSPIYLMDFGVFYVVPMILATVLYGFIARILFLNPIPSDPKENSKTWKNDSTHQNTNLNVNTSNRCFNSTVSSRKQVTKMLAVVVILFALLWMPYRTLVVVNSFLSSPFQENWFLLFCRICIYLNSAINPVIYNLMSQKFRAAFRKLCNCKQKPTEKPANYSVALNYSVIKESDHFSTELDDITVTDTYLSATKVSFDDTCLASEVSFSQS
Estrogen receptor beta (Homo sapiens), sequence (Q92731 whole entry, looked up): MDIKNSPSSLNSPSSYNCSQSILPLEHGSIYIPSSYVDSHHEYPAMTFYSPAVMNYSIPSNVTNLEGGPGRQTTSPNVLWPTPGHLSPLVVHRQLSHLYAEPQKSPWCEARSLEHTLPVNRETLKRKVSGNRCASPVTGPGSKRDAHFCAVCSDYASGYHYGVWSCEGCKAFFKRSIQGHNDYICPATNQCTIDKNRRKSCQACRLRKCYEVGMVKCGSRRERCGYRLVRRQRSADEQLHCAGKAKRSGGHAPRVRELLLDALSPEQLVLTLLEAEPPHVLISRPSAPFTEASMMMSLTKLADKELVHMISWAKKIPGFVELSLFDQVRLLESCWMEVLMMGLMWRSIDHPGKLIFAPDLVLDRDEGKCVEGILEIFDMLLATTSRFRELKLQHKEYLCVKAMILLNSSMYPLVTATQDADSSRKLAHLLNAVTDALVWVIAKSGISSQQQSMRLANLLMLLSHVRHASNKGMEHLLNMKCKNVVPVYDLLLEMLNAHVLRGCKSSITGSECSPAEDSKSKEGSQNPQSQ
Thyrotropin receptor (Homo sapiens), sequence (P16473 whole entry, looked up): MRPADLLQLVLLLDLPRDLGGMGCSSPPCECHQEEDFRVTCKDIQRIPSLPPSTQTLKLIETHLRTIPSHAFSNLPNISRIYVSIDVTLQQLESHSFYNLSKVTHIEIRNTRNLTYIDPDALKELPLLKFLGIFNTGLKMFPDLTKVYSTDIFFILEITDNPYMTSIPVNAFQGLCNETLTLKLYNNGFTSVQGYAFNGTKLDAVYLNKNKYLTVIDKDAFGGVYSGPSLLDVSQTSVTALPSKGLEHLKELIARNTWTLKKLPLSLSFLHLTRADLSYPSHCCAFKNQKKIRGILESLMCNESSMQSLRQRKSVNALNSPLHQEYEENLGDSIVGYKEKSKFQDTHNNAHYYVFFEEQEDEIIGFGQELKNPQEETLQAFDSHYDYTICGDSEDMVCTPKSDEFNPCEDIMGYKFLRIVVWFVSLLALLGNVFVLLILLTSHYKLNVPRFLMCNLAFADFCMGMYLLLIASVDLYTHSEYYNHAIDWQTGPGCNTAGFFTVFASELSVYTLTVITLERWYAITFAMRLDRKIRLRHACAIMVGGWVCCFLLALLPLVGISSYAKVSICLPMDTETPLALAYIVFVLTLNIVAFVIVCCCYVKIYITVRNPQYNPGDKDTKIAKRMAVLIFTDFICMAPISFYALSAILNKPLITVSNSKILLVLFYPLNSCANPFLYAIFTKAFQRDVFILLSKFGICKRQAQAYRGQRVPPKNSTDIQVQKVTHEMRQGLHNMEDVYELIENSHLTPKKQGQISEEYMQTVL
Androgen receptor (Homo sapiens), sequence (P10275 whole entry, looked up): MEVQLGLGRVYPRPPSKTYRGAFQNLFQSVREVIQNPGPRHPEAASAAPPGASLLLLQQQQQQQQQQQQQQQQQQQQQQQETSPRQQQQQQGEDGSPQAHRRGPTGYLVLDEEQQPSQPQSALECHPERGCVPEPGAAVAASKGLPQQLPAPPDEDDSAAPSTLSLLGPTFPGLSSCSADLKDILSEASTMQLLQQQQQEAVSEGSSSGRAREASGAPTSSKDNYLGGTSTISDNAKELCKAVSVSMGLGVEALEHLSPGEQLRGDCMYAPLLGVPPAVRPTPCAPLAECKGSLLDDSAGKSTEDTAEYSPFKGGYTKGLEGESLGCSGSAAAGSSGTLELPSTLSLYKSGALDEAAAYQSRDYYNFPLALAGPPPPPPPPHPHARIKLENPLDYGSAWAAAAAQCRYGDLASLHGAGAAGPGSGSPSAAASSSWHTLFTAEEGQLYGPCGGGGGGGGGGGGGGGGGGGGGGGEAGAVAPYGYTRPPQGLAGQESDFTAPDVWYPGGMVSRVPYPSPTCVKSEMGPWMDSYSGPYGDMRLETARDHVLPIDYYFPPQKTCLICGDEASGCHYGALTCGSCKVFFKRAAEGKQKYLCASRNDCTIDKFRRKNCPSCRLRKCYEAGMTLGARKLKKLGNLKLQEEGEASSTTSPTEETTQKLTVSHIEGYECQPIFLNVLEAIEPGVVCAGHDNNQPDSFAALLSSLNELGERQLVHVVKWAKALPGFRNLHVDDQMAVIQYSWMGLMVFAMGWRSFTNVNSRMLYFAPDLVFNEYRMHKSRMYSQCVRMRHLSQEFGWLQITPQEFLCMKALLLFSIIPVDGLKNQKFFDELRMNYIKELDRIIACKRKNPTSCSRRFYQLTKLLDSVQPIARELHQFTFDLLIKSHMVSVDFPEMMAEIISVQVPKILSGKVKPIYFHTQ

O=C(NCc1cccnc1)Nc1ccc([N+](=O)[O-])cc1
active: Potency [11] 24.3 µM | Potency [12] 43.3 µM
inactive: Potency [1] | Potency [2] | Potency [3] | Potency [4] | Potency [5] | Potency [6] | Potency [7] | outcome [8] | Potency [9] | Potency [10]

O=C(O)c1ccccc1C(=O)Nc1cccc2ccccc12
inactive: Potency [1] | Potency [2] | Potency [3] | Potency [4] | Potency [5] | outcome [8] | Potency [9] | Potency [10] | Potency [13] | Potency [14] | Potency [11] | Potency [12] | Potency [15] | Potency [16] | outcome [17]

Nc1nc(=S)[nH][nH]1
inactive: Potency [1] | Potency [2] | Potency [3] | Potency [4] | Potency [5] | Potency [18] | Potency [7] | outcome [8] | Potency [9] | Potency [10] | Potency [14] | Potency [11] | Potency [12] | Potency [15] | outcome [17] | Potency [19]

CC[C@H]1C[C@H]2[C@@H]3CCC4=CC(=O)CC[C@@H]4[C@H]3CC[C@]2(C)[C@H]1O
inactive: Potency [1] | Potency [2] | Potency [3] | Potency [5] | Potency [18] | Potency [6] | Potency [7] | outcome [8] | Potency [9] | Potency [10] | Potency [11] | Potency [15] | Potency [16]

O=S(=O)(O)C(F)(F)C(F)(F)C(F)(F)C(F)(F)F
inactive: Potency [1] | Potency [3] | Potency [5] | Potency [18] | Potency [6] | outcome [8] | Potency [9] | Potency [11] | Potency [15] | Potency [16] | outcome [17]
active: Potency [2] 57.8 µM | Potency [7] 0.578 µM

CCOP(=S)(Oc1ccc([N+](=O)[O-])cc1)c1ccccc1 (stereo unspecified)
active: Potency [14] 2.17 µM
inactive: Potency [1] | Potency [2] | Potency [3] | Potency [4] | Potency [5] | Potency [18] | Potency [7] | Potency [13] | Potency [11] | Potency [15] | Potency [16] | Potency [19]

CCCCCCCCOC(=O)c1ccc(C(=O)OCCCCCCCC)c(C(=O)OCCCCCCCC)c1
inactive: Potency [1] | Potency [2] | Potency [3] | Potency [4] | Potency [5] | outcome [8] | Potency [9] | Potency [10] | Potency [13] | Potency [14] | Potency [12] | Potency [16] | outcome [17] | Potency [19]
active: Potency [11] 27.6 µM

CO[C@@H]1[C@H](OC(=O)NC(=O)CCl)CC[C@]2(CO2)[C@H]1[C@@]1(C)O[C@@H]1CC=C(C)C
inactive: activity change [1] -3.77% [at 18.9 µM, active compounds read high] | activity change, negative = inhibition [2] -6.49% [at 19 µM] | activation [3] -2.62% [at 19 µM] | activity, negative = inhibition [4] -21.4% [at 19 µM] | activity change, negative = cytotoxicity [5] -2.66% [at 19 µM] | activation [20] -3.01% [at 19 µM] | activity change, negative = cytotoxicity [6] -10.8% [at 19 µM] | activation [7] -0.438% [at 19 µM] | cAMP activity change [8] 2.97% [at 18.9 µM] | activity change, negative = inhibition [9] 0.358% [at 19 µM] | activity change, negative = cytotoxicity [10] -1.81% [at 19 µM] | activity change, negative = inhibition [14] 6.82% [at 18.9 µM] | activity change, negative = cytotoxicity [11] -12.2% [at 18.9 µM] | viability change, negative = cytotoxic [15] 3.4% [at 15.8 µM] | activity change, negative = cytotoxicity [16] 8.28% [at 15.8 µM] | activation [17] 3.24% [at 15.8 µM] | activity, negative = inhibition [19] 4.68% [at 10.5 µM]

CC(=O)CCC(C)=O
inactive: Potency [1] | Potency [2] | Potency [3] | Potency [4] | Potency [5] | Potency [18] | Potency [7] | outcome [8] | Potency [10] | Potency [13] | Potency [14] | Potency [11] | Potency [12] | Potency [15] | Potency [16] | outcome [17] | Potency [19]
